These results are taken from PubChem BioAssay (NCI).

About 83,000 compounds went through this panel and 20% of them were active in at least one assay; those are over-represented in the sample as a whole.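 How to read the values: 0–100, growth inhibition (40 = 60% inhibited); 0, no net growth; -100 to 0, cell death (-40 = 40% of starting cells died; -100 = all dead).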 Activity calls are given as the source filed them.

The subject of this assay is HOP-62 NSCLC. Briefly: NCI-60 one-dose screen, 48 h (100 = growth as untreated, 0 = no growth, -100 = all killed). The conditions noted are these: 10 µM unless noted. How it is done:
Growth inhibition of the HOP-62 human Non-Small Cell Lung tumor cell line is measured as a screen for anti-cancer activity. Cells are grown in 96 well plates and exposed to the test compound for 48 hours. Compounds are tested at a single concentration, which is 10^-5 M for most compounds. The reported endpoint is percent growth (GI% or GIPRCNT), where numbers from 0 - 100% represent growth inhibition, and numbers from -100% - 0 represent cell death. For example, a value of 40 represents 60% growth inhibition. A value of 0 means no net growth occurred over the course of the experiment. A value of -40 indicates 40% of cells at the beginning of the experiment died by the end of the experiment. A value of -100 means all cells are dead at the end of the experiment.
NCI-60 Human Tumor Cell Lines Screen was performed using the standard one-dose NCI protocol, which is described in more detail at https://dtp.cancer.gov/discovery_development/nci-60/default.htm.
Compounds with GIPRCNT values below 10 were considered active. Activity score was based on GIPRCNT using the following formula: […]
Score is 0 for GIPRCNT values of 100 or above, 50 for GIPRCNT values of 0, and 100 for GIPRCNT values of -100.
Consider `N#CSCC1CC(O)(c2ccccc2)C(c2ccccc2)C(c2ccc(Cl)cc2)O1` (stereo not given), for which the growth was 5.71% (active). Next, `Cc1ccc(C2=NNC(c3sc(Cl)nc3Cl)C2)cc1` (stereo not given): 107% (inactive); `COc1ccc(CC(=O)Nc2nn3c(-c4cc(C(F)(F)F)cc(C(F)(F)F)c4)nnc3s2)cc1`: 98.9% (inactive). As to `[N-]=[N+]=NCc1ncc(-c2ccc(C(F)(F)F)cc2)c(NC2CCCCCC2)n1`, the growth was 87% [50 µM] (inactive). With `O=Nc1c2cccnc2n2nnc3ccc(Cl)cc3c12` the figure was 115% (inactive); with `N#CC(C#N)C(C#N)C#N`, 90.9% (inactive); with `Cc1sc2nc(N3CCCCC3)[nH]c(=O)c2c1C`, 93.3% (inactive). Next, `CC(=O)c1ccccc1NC(=O)C(C)(c1ccccc1)c1ccccc1`: 40.4% (inactive); `N#Cc1c(-c2ccccc2)cc(-c2ccccc2)n(CCCC(=O)O)c1=O`: 85.1% (inactive); `CCCCNCCCN(CCCC)CCCNCCCC`: 94.9% (inactive). With `COc1ccc2c(c1)CC[C@@H]1[C@@H]2CC[C@]2(C)[C@@H](O)C(=O)C[C@@H]12`, the growth is 103% (inactive). Turning to `CC[n+]1c(/C=C/c2ccc(N3CCCC3)cc2)cccc1/C=C/c1ccc(N2CCCC2)cc1`, the growth was -54.4% (active). With `Clc1ccc2c(c1)C(Br)c1cc(Cl)cc(Cl)c1-2` (stereo not given), the growth was 88.1% (inactive). For the molecule `Nc1ncnc2c1CN(Cc1ccccc1)CC2`, the growth is 106% (inactive). With `CC(=O)Nc1ccc(C(=O)COc2cccc(/C=C3\CCc4ccccc4C3=O)c2)cc1` the figure was 104% (inactive); with `CC(=O)OC1Oc2cc(C)c(C)cc2-c2oc(=O)c(-c3ccccc3)cc21` (stereo not given), 48% (inactive). For `CC[C@H]1CN2CCc3cc(OC)c(OC)cc3C2C[C@@H]1CC1NCCc2cc(OC)c(OC)cc21` (stereo not given in full), the growth is -29.4% (active). Take `N#Cc1c(NC(=O)c2ccco2)[n+]([O-])c2ccccc2[n+]1[O-]`: the growth is 82.9% (inactive). Turning to `COc1cc(C2CC(C3C(=O)N(C)C(=O)N(C)C3=O)=NN2C=O)cc(OC)c1OC` (stereo not given), the growth is 73.5% (inactive). Next, `O=C1/C(=C/c2ccccc2O)C(=S)SN1Cc1ccco1`: 92.7% (inactive); `CC(C)C[C@H](NC(=O)/C=C/Cn1ccc2ccccc2c1=O)B(O)O`: 44.8% (inactive); `O=C1c2cc3c(cc2-c2c1c1ccc(Cl)cc1c(=O)n2CCCNCCO)OCO3`: -81.4% (active).

`CCOC(=O)CCN(c1c(Cl)ssc1=O)C(C)C`: the growth was 106% (inactive). With `CCOC(=O)OCC(=O)[C@@]1(O)CC[C@H]2[C@@H]3CCC4=CC(=O)CC[C@]4(C)[C@H]3[C@@H](O)C[C@@]21C` the figure was 98.5% (inactive). Next, `NS(=O)(=O)c1ccc(N2CC(c3nc4ccccc4[nH]3)CC2=O)cc1` (stereo not given): 85.4% (inactive); `CCOC(=O)CNC(=O)C1(NC(=O)CNC(=O)OCc2ccccc2)CCCC1`: 112% (inactive); `O=C(O)C1C(c2ccccc2)c2ccccc2C(O)C1CO` (stereo not given): 107% (inactive).

Regarding `COc1cc(/C=C/C(=O)C(C(=O)/C=C/c2ccc(OC(=O)CCNC34CC5CC(CC(C5)C3)C4)c(OC)c2)C(=O)CCNC23CC4CC(CC(C4)C2)C3)ccc1OC(=O)CCNC12CC3CC(CC(C3)C1)C2` (stereo not given), the growth is 29.8% (inactive). As to `c1ccc(N2c3nc4ccccc4cc3Sc3cc4ccccc4nc32)nc1`, the growth was 90.8% (inactive). Turning to `N#Cc1c(-c2ccccc2)cc(-c2ccccc2)n(CCCCCCC(=O)O)c1=O`, the growth was 94.4% (inactive). With `CCN(CC)CCSc1ncnc2c1cnn2-c1ccc(S(N)(=O)=O)cc1` the figure was 98.4% (inactive); with `COc1ccc2[nH]c(=O)c(CNc3ccc(Nc4nccc(-c5ccc(Cl)cc5)n4)cc3)cc2c1`, 102% (inactive); with `O=C(C(=O)c1cc(Br)ccc1O)c1cc(Br)ccc1O`, 50.3% (inactive). Next, `Cc1cc(=O)[nH]c(/C(=N/Nc2ccccc2)C(=O)c2ccc(Cl)cc2)n1`: 104% (inactive); `O=C(Nc1ccccc1)P(=O)(O)c1ccccc1`: 94.3% (inactive). `Oc1c(N=Nc2nn[nH]n2)ccc2ccccc12`: the growth was 85.4% (inactive). Regarding `COC(=O)N/N=C/c1coc2ccc(Cl)cc2c1=O`, the growth was 74.7% (inactive). Turning to `O=C(O)CNC(=O)C1(N2C(=O)c3ccccc3C2=O)CCCC1`, the growth was 110% (inactive). Next, `CN1CCN(c2nc3scc(-c4ccccc4)c3c(=O)[nH]2)CC1`: 103% (inactive); `CCNCCCn1c2c(c3ccc(F)cc3c1=O)C(=O)c1cc(OC)cnc1-2`: -29% (active).
